Laboratory results taken from ChEMBL document CHEMBL1201862, “PubChem BioAssay data set” (2004).
About 3,900 (7.5%) of roughly 52,000 sequences were called active. Rule as the data show it: active = GI50 up to about 1.1 µM and inactive = higher. These entries were drawn from the full list. Results with a measured potency or affinity are listed apart.

These substances were tested on RXF 393.

**Q.** “[Bis(aminomethyl)tetramethylenesilane]tetrachloropaltinum(IV), CHEMBL2146189” was tested. Which GI50 did it give?
**A.** 25.4 µM

**Q.** “[Bis(aminomethyl)pentamethylenesilane]tetrachloropaltinum(IV), CHEMBL2146204” was tested. Which GI50 did it give?
**A.** 7.35 µM

**Q.** Which GI50 does the source give for “[Bis(aminomethyl)dimethylsilane]tetrachloroplatinum(IV), CHEMBL2146190” here?
**A.** 3.59 µM

**Q.** With “[Bis(aminomethyl)dimethylsilane]dichloroplatinum (II), CHEMBL2146201” as the substance, how does the GI50 read?
**A.** 34.2 µM

**Q.** For “[Bis(aminomethyl)pentamethylenesilane]dichloropaltinum(II), CHEMBL2146202”, which GI50 is on record?
**A.** 2.92 µM

**Q.** With “cis-Bis[[(trimethylsilyl)methyl]amino]tetrachloroplatinum(IV), CHEMBL2146191” as the substance, how does the GI50 read?
**A.** 2.72 µM

**Q.** With “[Bis(aminomethyl)tetramethylenesilane]dichloropaltinum(II), CHEMBL2146205” as the substance, how does the GI50 read?
**A.** 12.6 µM

**Q.** “[Bis(aminomethyl)diethylsilane]tetrachloroplatinum(IV), CHEMBL2146203” was tested. Which GI50 did it give?
**A.** 17.4 µM

**Q.** For CISPLATIN, CHEMBL11359, which GI50 is on record?
**A.** 3.33 µM

**Q.** For “mu-(1,7-nanodiamine-N,N')bis-(cis-aminedichloroplatimum (II)), CHEMBL2146215”, which GI50 is on record?
**A.** 15.4 µM
